Calls of active or inactive are those of the source. Unless noted, how the calls were made is not given here.
Tests used:
[1] = HepG2 liver cancer cell viability effects, profiling panel, resazurin fluorescence, 24 h, PK04 Diversity Set (AID 1172); conditions: higher = more signal
[2] = basal S. cerevisiae growth modulation, no modifier, primary screen, OD600, strain BY4716, 24 h, basal condition (AID 1173); conditions: OD600, 24 h, higher = more signal, called active from +8 up or from −8 down
[3] = MM1S myeloma cell viability, profiling panel, resazurin fluorescence, basal, 24 h, PK04 Diversity Set (AID 1174); conditions: higher = more signal, called active from +8 up or from −8 down;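 further: MM1S multiple myeloma cell line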
[4] = target: Dihydroorotate dehydrogenase (quinone), mitochondrial (Plasmodium falciparum (isolate 3D7)) (UniProt Q08210); assay: PfDHODH enzyme inhibitors, primary screen, biochemical, C-terminal His tag, absorbance 600 nm (AID 1175); conditions: DCIP absorbance 600 nm, higher = more signal, called active from +8 up or from −8 down;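 further: recombinant parasite enzyme with a five histidine tag at its C terminus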
[5] = P. aeruginosa biofilm formation inhibitors, primary screen, strain PAO1, LB-PBS medium, absorbance 600 nm (AID 1176); conditions: P. aeruginosa PAO1 growth/biofilm, A600, 12 h; higher = more signal
[6] = S. cerevisiae RM11-1a growth modifiers, primary screen, strain RM11-1a, OD600, basal, 24 h (AID 1177); conditions: OD600, 24 h, higher = more signal, called active from +8 up or from −8 down;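 further: cultures grown under basal conditions with no added stressor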
[7] = E. coli acrAB mutant growth effects, primary screen, E. coli filamentation inducers, strain DRC39, OD650, 24 h (AID 1178); conditions: higher = more signal, called active from +8 up or from −8 down;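 further: growth measured as culture turbidity by optical density at 650 nm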
[8] = E. coli acrAB mutant growth effects, primary screen, E. coli filamentation inducers, strain DRC39, OD650, 48 h (AID 1179);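 further: screen aims at cell division blockers that make cells filament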; conditions: E. coli DRC39 delta-acrAB growth, higher = more signal, called active from +8 up or from −8 down
[9] = RPMI8226 myeloma cell viability, profiling panel, resazurin fluorescence, basal, 24 h, PK04 Diversity Set (AID 1180); conditions: higher = more signal;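 further: RPMI8826 multiple myeloma cell line at 5000 cells per well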
[10] = target: E3 ubiquitin-protein ligase XIAP (Homo sapiens) (UniProt P98170); assay: XIAP binders, primary screen, biophysical, small-molecule microarray, fluorescence 635 nm (AID 1181); conditions: small-molecule microarray binding, higher = more signal;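 further: score merges 667 nm emission and signal to noise over triplicate slides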
[11] = system: XIP peptide (Xip251-270) binding; assay: small-molecule binders of XIP peptide, primary screen, biochemical, small-molecule microarray, fluorescence 635/667 nm, 0.1 µg/mL protein (AID 1182); conditions: fluorescent protein binding, 635 nm, higher = more signal, called active from +8 up or from −8 down
XIP peptide (Xip251-270) = assay: small-molecule binders of XIP peptide, primary screen, biochemical, small-molecule microarray, fluorescence 635/667 nm, 0.5 µg/mL protein (AID 1183); conditions: small-molecule microarray binding, fluorescence 635 nm; higher = more signal
[12] = Plasmodium falciparum growth inhibition, primary screen, strain 3D7, DAPI fluorescence, 100 nL (AID 1184);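 further: parasites grown inside human red blood cells in medium with human serum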; conditions: P. falciparum 3D7 growth, 3 d, higher = more signal
[13] = target: Homeobox protein Hox-A13 (Mus musculus) (UniProt Q62424); assay: inhibitors of HoxA13-DNA binding, primary screen, biochemical, fluorescence polarization, labeled oligonucleotide (AID 1185); conditions: 15 min, higher = more signal, called active from +8 up or from −8 down
[14] = inhibitors of hydroxyurea-induced Chk1 phosphorylation, primary screen, imaging, HeLa, phospho-Chk1 antibody, percent positive cells (AID 1186); conditions: hydroxyurea-induced phospho-Chk1 immunofluorescence imaging, higher = more signal
[15] = inhibitors of hydroxyurea-induced Chk1 phosphorylation, primary screen, imaging, HeLa, phospho-Chk1 nuclear intensity (AID 1187); conditions: hydroxyurea-induced phospho-Chk1 immunofluorescence imaging, higher = more signal

Dihydroorotate dehydrogenase (quinone), mitochondrial (Plasmodium falciparum (isolate 3D7)), sequence (Q08210 whole entry, looked up): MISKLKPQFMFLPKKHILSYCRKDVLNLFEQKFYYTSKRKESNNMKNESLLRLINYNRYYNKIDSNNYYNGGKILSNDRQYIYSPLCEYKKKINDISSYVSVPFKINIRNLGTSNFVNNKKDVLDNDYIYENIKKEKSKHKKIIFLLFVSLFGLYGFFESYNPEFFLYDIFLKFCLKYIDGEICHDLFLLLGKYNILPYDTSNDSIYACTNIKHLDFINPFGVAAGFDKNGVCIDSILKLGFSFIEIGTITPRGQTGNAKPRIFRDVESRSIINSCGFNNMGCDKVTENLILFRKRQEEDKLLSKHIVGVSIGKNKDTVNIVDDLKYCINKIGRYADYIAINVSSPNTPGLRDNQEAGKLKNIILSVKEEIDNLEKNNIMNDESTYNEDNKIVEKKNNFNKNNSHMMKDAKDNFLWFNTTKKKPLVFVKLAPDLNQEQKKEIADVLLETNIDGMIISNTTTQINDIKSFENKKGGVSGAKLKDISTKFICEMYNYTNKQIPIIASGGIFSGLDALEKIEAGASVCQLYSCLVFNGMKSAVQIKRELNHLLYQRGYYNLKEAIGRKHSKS
E3 ubiquitin-protein ligase XIAP (Homo sapiens), sequence (P98170 whole entry, looked up): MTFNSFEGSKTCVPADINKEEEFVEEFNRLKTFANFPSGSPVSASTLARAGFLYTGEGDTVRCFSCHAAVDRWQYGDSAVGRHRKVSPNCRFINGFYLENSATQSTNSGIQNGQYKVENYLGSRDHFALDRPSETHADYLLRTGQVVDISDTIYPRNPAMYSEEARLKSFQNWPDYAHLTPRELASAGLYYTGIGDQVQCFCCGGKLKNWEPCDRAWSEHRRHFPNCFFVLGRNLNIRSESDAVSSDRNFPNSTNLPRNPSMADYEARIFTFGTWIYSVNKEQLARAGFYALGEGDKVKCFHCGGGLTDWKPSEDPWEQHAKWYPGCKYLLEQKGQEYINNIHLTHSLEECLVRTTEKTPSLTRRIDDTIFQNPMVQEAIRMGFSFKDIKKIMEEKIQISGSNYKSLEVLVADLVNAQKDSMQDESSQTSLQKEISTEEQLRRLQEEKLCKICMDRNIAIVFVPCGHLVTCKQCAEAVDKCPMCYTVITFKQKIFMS
Homeobox protein Hox-A13 (Mus musculus), sequence (Q62424 whole entry, looked up): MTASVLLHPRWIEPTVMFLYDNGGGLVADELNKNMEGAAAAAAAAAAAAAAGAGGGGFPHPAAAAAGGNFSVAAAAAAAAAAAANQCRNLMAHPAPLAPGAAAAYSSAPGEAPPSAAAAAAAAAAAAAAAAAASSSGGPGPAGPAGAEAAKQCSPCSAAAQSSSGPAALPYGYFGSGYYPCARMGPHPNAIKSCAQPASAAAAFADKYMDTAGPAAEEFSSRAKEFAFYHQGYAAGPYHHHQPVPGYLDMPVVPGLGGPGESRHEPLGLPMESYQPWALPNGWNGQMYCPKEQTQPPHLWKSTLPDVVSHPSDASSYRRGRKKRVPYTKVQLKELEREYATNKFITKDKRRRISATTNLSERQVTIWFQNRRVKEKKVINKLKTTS

| SMILES | z-score [1] | z-score [2] | z-score [3] | composite z-score [4] | z-score [5] | z-score [6] | z-score [7] | z-score [8] | z-score [9] | composite z-score [10] | composite z-score [11] | composite z-score (XIP peptide (Xip251-270)) | z-score [12] | z-score [13] | z-score [14] | z-score [15] |
| --- | --- | --- | --- | --- | --- | --- | --- | --- | --- | --- | --- | --- | --- | --- | --- | --- |
| C=C(/C(=C/C[C@H](OC(C)=O)c1ccc(OCCO)cc1)c1cc(C(=O)OC)ccc1OC)C(C)C | 1.5 | -0.962 (inactive) | 0.012 (inactive) | -0.858 (inactive) | 0.613 (inactive) | -0.0571 (inactive) | 0.483 (inactive) | 0.232 (inactive) | 0.0628 | -0.307 | 0.537 (inactive) | 0.808 | -2.9 | -3.69 (inactive) | 0.418 (inactive) | 1.29 (inactive) |
| CC(=O)Nc1cc(Br)ccc1C(=O)NCc1ccccc1 | 0.184 | -8.91 (active) | -0.292 (inactive) | 0.663 (inactive) | -0.131 (inactive) | -0.294 (inactive) | 0.0344 (inactive) | -0.785 (inactive) | -0.108 | -0.157 | 0.137 (inactive) | 0.201 | 1.3 | -0.77 (inactive) | 0.0852 (inactive) | 0.516 (inactive) |
| CN1CCC(CCCO)=CC1c1cccs1 (stereo not given) | -0.34 | -0.158 (inactive) | -0.838 (inactive) | -0.404 (inactive) | -0.377 (inactive) | -0.842 (inactive) | 0.212 (inactive) | 0.0999 (inactive) | -0.707 | -0.319 | 0.912 (inactive) | -1 | 0.896 | -4.21 (inactive) | 1.02 (inactive) | 0.692 (inactive) |
| COC(=O)[C@@]1(Cc2ccc(OC)cc2)[C@H]2c3cc(C(=O)N4CCCC4)n(Cc4nc5ccccc5[nH]4)c3C[C@H]2CN1C(=O)c1ccccc1 | 0.0719 | 1.36 (inactive) | -1.79 (inactive) | 0.98 (inactive) | -0.222 (inactive) | 0.736 (inactive) | -0.0181 (inactive) | -0.104 (inactive) | -1.2 | 0.62 | 1.01 (inactive) | 0.636 | -1.22 | -2.23 (inactive) | 0.732 (inactive) | 0.409 (inactive) |
| C#CCOc1ccc(C[C@@H](C(=O)OC)N(CC#C)[C@@H](/C=C/C2CC2)[C@H](O)Cc2ccccc2)cc1 | 0.288 | 1.03 (inactive) | 0.232 (inactive) | 0.567 (inactive) | -0.271 (inactive) | 1.45 (inactive) | -0.741 (inactive) | -0.528 (inactive) | 0.318 | 0.157 | -0.365 (inactive) | -0.119 | -1.21 | -3.88 (inactive) | -0.146 (inactive) | -0.432 (inactive) |
| CN(C)C(=O)[C@]1(Cc2ccccc2)N=C(c2ccc(OCCCO)cc2)O[C@@H]1c1ccccc1N=[N+]=[N-] | -0.274 | -1.43 (inactive) | -2.64 (inactive) | 0.9 (inactive) | -0.0837 (inactive) | 1.29 (inactive) | 0.349 (inactive) | 0.908 (inactive) | -2.58 | 0.237 | 0.79 (inactive) | 0.708 | -2.31 | -5.85 (inactive) | -0.366 (inactive) | -0.903 (inactive) |
| O=C1[C@@]23C=C(Br)[C@H](C[C@@H]2COC3)[C@]12CO2 | -0.845 | -10.2 (active) | -0.874 (inactive) | -1.91 (inactive) | 0.732 (inactive) | -0.384 (inactive) | -0.0135 (inactive) | -0.0637 (inactive) | -0.741 | -0.105 | -0.0125 (inactive) | -1.48 | 1.81 | -7.3 (inactive) | 0.825 (inactive) | 0.343 (inactive) |
| C[N+](C)(C)CCCCCCNC(=O)[C@H]1C[C@H]2C(=O)N[C@@H](Cc3ccccc3)C(=O)N2[C@H]1c1cccc(OCCO)c1 | 0.384 | 0.0938 (inactive) | 0.313 (inactive) | -1.22 (inactive) | 0.255 (inactive) | 0.548 (inactive) | 0.395 (inactive) | 0.551 (inactive) | 0.23 | -0.144 | 0.875 (inactive) | 0.817 | -0.463 | -5.91 (inactive) | 0.685 (inactive) | 0.484 (inactive) |
| COC(=O)c1c(CC[C@@H](CO)NC(=O)N[C@@H](Cc2ccccc2)Cn2cc(-c3ccccn3)nn2)oc(C(=O)N2CCOCC2)c1C(=O)OC | 0.482 | -0.239 (inactive) | 0.475 (inactive) | 0.138 (inactive) | -0.476 (inactive) | 1.3 (inactive) | 0.506 (inactive) | 0.327 (inactive) | 0.277 | 0.23 | 0.53 (inactive) | 0.0134 | -0.671 | -2.7 (inactive) | 0.101 (inactive) | 0.0064 (inactive) |
| COCCOC(=O)N1C(=O)[C@@]2(c3cc(C#CCCO)ccc31)[C@H](c1ccc(O)cc1)N1[C@H](c3ccccc3)[C@H](c3ccccc3)OC(=O)[C@H]1[C@@H]2C(=O)N1CCN(c2ncccn2)CC1 | 1.36 | 0.467 (inactive) | -0.0402 (inactive) | -0.235 (inactive) | 0.541 (inactive) | 0.035 (inactive) | -0.235 (inactive) | -0.62 (inactive) | 0.783 | 0.17 | 0.729 (inactive) | 0.831 | -1.13 | -2.37 (inactive) | -0.264 (inactive) | -0.0303 (inactive) |
